We go through 28 compounds from PubChem BioAssay AID504832 (National Center for Advancing Translational Sciences (NCATS), 2011).

About 18,000 (5.8%) of roughly 310,000 compounds were called active. Entries that show only a call come without a potency. Roughly 22% stayed inconclusive and do not appear here. Calls come from the whole dose curve; as a rule, active = well fitted inhibition curve with a large enough effect; inconclusive = small, poorly fitted or top-dose-only effect, or another doubt; inactive = no such curve, though single readings can be large or run the other way. The full list was thinned out, with actives kept by preference.
Potency is the fitted concentration of half-maximal effect.

This experiment is described as follows: Primary qHTS for delayed death inhibitors of the malarial parasite plastid, 48 hour incubation. The settings on record: P. falciparum luciferase growth in erythrocytes; series mostly up to 28.7 µM. A digest of the protocol:
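Compounds are pin-transferred into medium, infected erythrocytes (2% hematocrit, 0.1% parasitemia final) are added, and plates sit one parasite generation at 37 C in 5% CO2. Detection reagent is then added and luminescence measured.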
For orientation: In qHTS, concentration-response curves come from the screen itself.
For the compound `CCOc1ccc(C(=O)NC(=S)Nc2ccc(N3CCOCC3)c(Cl)c2)cc1[N+](=O)[O-]`, the Potency entry is “inactive”.

On to `C=CCn1cc(C(=O)NCc2ccc(Cl)cc2)c(=O)c2cc(S(=O)(=O)N(CC)CC)ccc21`, for which the Potency was 11.7 µM (active). Under `Cc1c(C)c2cc3c4c(oc3c(C)c2oc1=O)CCCC4` stands “inactive”; under `CN1CCN(CCCCOc2cccc3ccccc23)CC1`, “inactive”; under `CC(C)Cn1c(=O)c2ccccc2n2c(CCC(=O)NCc3ccccn3)nnc12`, “inactive”. Regarding `Cc1ccc(C(=O)NCC(=O)O)cc1S(=O)(=O)N1CCCCC1`, the Potency entry is “inactive”. Consider `CC(C)NS(=O)(=O)c1ccc(OCC(=O)NC2CCCCCC2)cc1`, for which the Potency entry was “inactive”.

In the case of `COc1ccc(C(=O)NC2CCN(C(=S)Nc3ccccc3)CC2)cc1`, the Potency result is “inactive”. Take `CCN(C(=O)CSc1ncnc2c1cnn2-c1ccccc1)C1CCS(=O)(=O)C1` (stereo not drawn): the Potency entry was “inactive”. Under `COCCNC(=O)c1ccc(-n2c(SCc3cccnc3)nc3ccccc3c2=O)cc1` stands “inactive”; under `O=C(CCC1CCCCC1)Nc1cc(C(F)(F)F)ccc1N1CCOCC1`, 11.7 µM (active); under `COCCNC(=O)CN(C(=O)CCC(=O)Nc1cc(C)on1)c1ccc(C)cc1C`, “inactive”. With `COc1ccc(CCC(C)N2CCc3ccccc3C2)cc1` (stereo not drawn), the Potency result is “inactive”. As for `Cc1cccc2c1N(CC(=O)OC(C)C)C(=O)C2=O`, the Potency result is “inactive”. Under `Cc1ccc(S(=O)(=O)NC2CCCCCC2)cc1C(N)=O` stands “inactive”; under `O=C(NCCO)C(=O)NCC(c1ccc2c(c1)OCO2)N1CCN(c2ccc(F)cc2)CC1` (stereo not drawn), “inactive”.

Take `O=C(C(c1ccccc1)c1ccccc1)N1CCN(CC(O)COc2ccccc2)CC1` (stereo not drawn): the Potency was 10.4 µM (active). As to `COc1ccc(CNC(=O)COC(=O)/C=C/c2ccc(S(=O)(=O)N3CCOCC3)cc2)cc1`, the Potency result was “inactive”. Consider `CC(C)(C)OC(=O)N1CCC(NC(=O)c2[nH]cnc2C(=O)N[C@@H](Cc2ccccc2)C(=O)OCc2ccccc2)CC1`, for which the Potency was 0.928 µM (active). Take `Cc1cc(C)c2nc(SCCC#N)nc(C)c2c1`: the Potency result was “inactive”.

Turning to `COc1cc(C(=O)N2CCN(C3CCC(C)CC3)CC2)cc(OC)c1OC` (stereo not drawn), the Potency entry is “inactive”. Take `Cc1ccccc1-n1cc(CNC(=O)C2CCC(=O)N(C3CC3)C2)cn1` (stereo not drawn): the Potency entry was “inactive”. Turning to `COc1ccc(S(=O)(=O)N2CCC(C(=O)N3CCOCC3)CC2)cc1OC`, the Potency result was “inactive”. The value for `CC(C)CNC(=O)c1cc(-c2ccc(Br)cc2)on1` was “inactive”. In the case of `Cc1c(NC(=O)c2c([N+](=O)[O-])cnn2C)c(=O)n(-c2ccccc2)n1C`, the Potency result was “inactive”. Take `Cc1ccc(NC(=O)CSc2cccc3cccnc23)c(C)c1`: the Potency result is “inactive”.

Regarding `O=C1c2ccccc2C2=Nc3ccccc3SC(c3ccccc3F)C12` (stereo not drawn), the Potency was 0.329 µM (active).

Regarding `CC(NC(=O)c1cccc(S(=O)(=O)N2CCc3ccccc3C2)c1)c1ccco1` (stereo not drawn), the Potency result was “inactive”.
